In PubChem BioAssay (Tox21):
Inconclusive results are not listed. Some structures have more than one record in an assay (separate samples or runs), and their calls can disagree. Calls of active or inactive are those of the source. Unless noted, calls come from the whole dose curve.

Legend:
[1] = qHTS assay to identify small molecule antagonists of the sonic hedgehog signaling (Shh) pathway (AID 1259369); note: nearly all actives have a fitted effect of over 45% in size; note: potency is the fitted concentration of half-maximal effect
Summary of the method: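 Read-out is luminescence from a firefly luciferase gene controlled by the Gli1 response element, in 3T3Gli1-Luc cells pre-incubated 4hr then exposed to compounds and conditioned medium for 24hr.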

[2] = target: Estrogen receptor beta (Homo sapiens) (UniProt Q92731); test: qHTS assay to identify small molecule agonists of the estrogen receptor beta (ER-beta) signaling pathway (AID 1259377; active = well fitted activation curve with a large enough effect in the signal ratio in the repeat runs, not every such curve was filed as active; the % refers to the signal ratio)
Estrogen receptor beta (Homo sapiens), sequence (Q92731 whole entry, looked up): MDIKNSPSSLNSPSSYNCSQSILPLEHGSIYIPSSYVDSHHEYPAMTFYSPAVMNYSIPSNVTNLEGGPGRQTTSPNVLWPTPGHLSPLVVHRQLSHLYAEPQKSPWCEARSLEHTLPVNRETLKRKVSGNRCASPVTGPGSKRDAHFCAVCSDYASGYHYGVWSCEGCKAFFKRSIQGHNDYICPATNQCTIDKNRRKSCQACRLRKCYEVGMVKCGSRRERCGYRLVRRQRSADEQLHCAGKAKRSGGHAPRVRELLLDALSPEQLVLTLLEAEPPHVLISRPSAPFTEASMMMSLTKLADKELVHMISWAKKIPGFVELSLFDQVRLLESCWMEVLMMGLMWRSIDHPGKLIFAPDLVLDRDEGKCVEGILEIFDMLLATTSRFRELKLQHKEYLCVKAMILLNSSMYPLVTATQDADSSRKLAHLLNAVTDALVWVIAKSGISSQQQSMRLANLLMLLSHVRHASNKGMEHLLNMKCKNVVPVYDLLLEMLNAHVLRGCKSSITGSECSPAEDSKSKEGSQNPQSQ
Summary of the method: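 Read-out: beta-lactamase FRET fluorescence. Cell line: ER-beta-UAS-bla HEK293T in 2% charcoal-stripped FBS. Exposure: 16 hr at 37C. Substrate step: 2 h at room temperature.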

[3] = qHTS assay to identify small molecule agonists of the androgen receptor (AR) signaling pathway in the presence of an antagonist - cell viability counter screen (AID 1259379; active = well fitted curve in the direction sought with a large enough effect in the repeat runs; an effect the other way counts as inactive or inconclusive; note: nearly all actives have a fitted effect of over 25% in size; note: potency is the fitted concentration of half-maximal effect;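 for activity change, negative = cytotoxicity: MDA-kb2 human breast cancer cells carrying an MMTV luciferase reporter; series mostly up to about 92 µM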)
Summary of the method: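 Each compound was tested at 15 concentrations on MDA-kb2 cells in the presence of 3.0uM nilutamide. Viability was measured by CellTiter-Fluor fluorescence after a 16 hr incubation at 37C in a CO2-free atmosphere.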

[4] = qHTS assay to identify small molecule agonists of the estrogen receptor beta (ER-beta) signaling pathway - cell viability counter screen (AID 1259380; active = well fitted curve in the direction sought with a large enough effect in the repeat runs; an effect the other way counts as inactive or inconclusive; note: nearly all actives have a fitted effect of over 30% in size; note: potency is the fitted concentration of half-maximal effect)
Summary of the method: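 Compounds dissolved in DMSO were pin-transferred onto ER-beta-UAS-bla HEK293T cells that had settled 6 hr, and exposure ran 16 hr at 37C. Following the reporter read, CellTiter-Glo luminescence after 30 min at room temperature indicated cytotoxicity.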

[5] = qHTS assay to identify small molecule antagonists of the estrogen receptor beta (ER-beta) signaling pathway - cell viability counter screen (AID 1259382; active = well fitted curve in the direction sought with a large enough effect in the repeat runs; an effect the other way counts as inactive or inconclusive; note: series mostly up to about 92 µM; nearly all actives have a fitted effect of over 55% in size)
Summary of the method: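 CellTiter-Glo ATP luminescence measured after the LiveBLAzer read in the same wells; ER-beta-UAS-bla HEK293T cells, 16 hr compound treatment with 1nM 17-beta-estradiol agonist at 37C, 5% CO2.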

[6] = target: Estrogen receptor (Homo sapiens) (UniProt P03372); test: qHTS assay to identify small molecule agonists of the estrogen receptor alpha (ER-alpha) signaling pathway in the presence of an antagonist (AID 1259383); note: top concentration of the series differs between compounds; nearly all actives have a fitted effect of over 15% in size
Estrogen receptor (Homo sapiens), sequence (P03372 whole entry, looked up): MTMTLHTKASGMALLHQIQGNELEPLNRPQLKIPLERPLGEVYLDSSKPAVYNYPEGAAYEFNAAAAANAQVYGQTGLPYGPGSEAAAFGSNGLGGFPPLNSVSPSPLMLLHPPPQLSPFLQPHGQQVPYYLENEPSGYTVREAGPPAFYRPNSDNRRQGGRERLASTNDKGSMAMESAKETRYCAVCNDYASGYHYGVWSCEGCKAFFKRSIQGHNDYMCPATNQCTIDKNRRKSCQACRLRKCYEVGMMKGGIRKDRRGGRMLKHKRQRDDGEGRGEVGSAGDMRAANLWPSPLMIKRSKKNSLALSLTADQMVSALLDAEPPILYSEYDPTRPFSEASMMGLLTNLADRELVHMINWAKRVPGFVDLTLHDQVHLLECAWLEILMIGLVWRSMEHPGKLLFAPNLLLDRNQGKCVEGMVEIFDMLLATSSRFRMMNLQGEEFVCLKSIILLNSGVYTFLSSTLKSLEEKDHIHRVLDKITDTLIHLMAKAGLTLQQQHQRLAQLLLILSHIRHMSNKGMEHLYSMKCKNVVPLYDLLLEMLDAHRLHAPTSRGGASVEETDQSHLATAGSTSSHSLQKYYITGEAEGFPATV
Summary of the method: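 Luminescent ERE-luciferase reporter, VM7Luc4E2 cells (endogenous ER-alpha); 10.0nM ICI-182,780 final; 15-point compound titration; 22hr at 37C; ONE-Glo, 30min RT.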

[7] = qHTS assay to identify small molecule agonists or antagonists of the thyroid stimulating hormone receptor (TSHR) signaling pathway - wild type cell line counter screen (AID 1259384)
Summary of the method: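 Wild-type HEK293 cells were plated 18 h at 37 C/5% CO2, pin-dosed with compound plus Ro20-1724 medium, held 30 min at room temperature, then given cAMP-d2 and anti-cAMP-cryptate; fluorescence was read after 1 h. Fifteen concentrations, triplicate.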

[8] = target: Thyrotropin receptor (Homo sapiens) (UniProt P16473); test: qHTS assay to identify small molecule antagonists of the thyroid stimulating hormone receptor (TSHR) signaling pathway (AID 1259385); note: nearly all actives have a fitted effect of over 20% in size
Thyrotropin receptor (Homo sapiens), sequence (P16473 whole entry, looked up): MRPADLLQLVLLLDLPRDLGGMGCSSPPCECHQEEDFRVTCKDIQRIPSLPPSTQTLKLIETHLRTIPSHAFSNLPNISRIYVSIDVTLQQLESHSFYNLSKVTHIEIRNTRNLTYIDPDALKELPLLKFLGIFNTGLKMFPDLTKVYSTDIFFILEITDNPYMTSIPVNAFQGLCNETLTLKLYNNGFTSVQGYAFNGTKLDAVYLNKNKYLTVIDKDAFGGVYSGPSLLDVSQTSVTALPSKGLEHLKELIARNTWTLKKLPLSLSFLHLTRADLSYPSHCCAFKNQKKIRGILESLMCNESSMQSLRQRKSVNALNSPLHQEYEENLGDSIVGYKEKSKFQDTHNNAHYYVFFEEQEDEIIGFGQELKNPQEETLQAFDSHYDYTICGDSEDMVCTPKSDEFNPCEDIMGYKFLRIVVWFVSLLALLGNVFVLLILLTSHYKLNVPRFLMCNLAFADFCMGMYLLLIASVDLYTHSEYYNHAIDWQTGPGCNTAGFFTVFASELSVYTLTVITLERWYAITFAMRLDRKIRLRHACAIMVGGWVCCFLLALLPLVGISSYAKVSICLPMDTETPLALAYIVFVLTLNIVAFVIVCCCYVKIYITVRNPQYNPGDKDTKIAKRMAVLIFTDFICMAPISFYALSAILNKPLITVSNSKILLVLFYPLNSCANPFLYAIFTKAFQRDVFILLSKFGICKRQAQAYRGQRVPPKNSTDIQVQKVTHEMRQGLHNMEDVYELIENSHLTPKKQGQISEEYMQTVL
Summary of the method: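 TSHR-HEK293 cells were plated and held 18 h at 37C/5% CO2, then given compound plus Ro20-1724 and stimulated with TSH at 1.5 ng/mL final. After 30 min at room temperature, cAMP was detected with cAMP-d2/anti-cAMP-cryptate (1 h) by fluorescence.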

[9] = target: Androgen receptor (Homo sapiens) (UniProt P10275); test: qHTS assay to identify small molecule agonists of the androgen receptor (AR) signaling pathway in the presence of an antagonist (AID 1259381); note: nearly all actives have a fitted effect of over 15% in size
Androgen receptor (Homo sapiens), sequence (P10275 whole entry, looked up): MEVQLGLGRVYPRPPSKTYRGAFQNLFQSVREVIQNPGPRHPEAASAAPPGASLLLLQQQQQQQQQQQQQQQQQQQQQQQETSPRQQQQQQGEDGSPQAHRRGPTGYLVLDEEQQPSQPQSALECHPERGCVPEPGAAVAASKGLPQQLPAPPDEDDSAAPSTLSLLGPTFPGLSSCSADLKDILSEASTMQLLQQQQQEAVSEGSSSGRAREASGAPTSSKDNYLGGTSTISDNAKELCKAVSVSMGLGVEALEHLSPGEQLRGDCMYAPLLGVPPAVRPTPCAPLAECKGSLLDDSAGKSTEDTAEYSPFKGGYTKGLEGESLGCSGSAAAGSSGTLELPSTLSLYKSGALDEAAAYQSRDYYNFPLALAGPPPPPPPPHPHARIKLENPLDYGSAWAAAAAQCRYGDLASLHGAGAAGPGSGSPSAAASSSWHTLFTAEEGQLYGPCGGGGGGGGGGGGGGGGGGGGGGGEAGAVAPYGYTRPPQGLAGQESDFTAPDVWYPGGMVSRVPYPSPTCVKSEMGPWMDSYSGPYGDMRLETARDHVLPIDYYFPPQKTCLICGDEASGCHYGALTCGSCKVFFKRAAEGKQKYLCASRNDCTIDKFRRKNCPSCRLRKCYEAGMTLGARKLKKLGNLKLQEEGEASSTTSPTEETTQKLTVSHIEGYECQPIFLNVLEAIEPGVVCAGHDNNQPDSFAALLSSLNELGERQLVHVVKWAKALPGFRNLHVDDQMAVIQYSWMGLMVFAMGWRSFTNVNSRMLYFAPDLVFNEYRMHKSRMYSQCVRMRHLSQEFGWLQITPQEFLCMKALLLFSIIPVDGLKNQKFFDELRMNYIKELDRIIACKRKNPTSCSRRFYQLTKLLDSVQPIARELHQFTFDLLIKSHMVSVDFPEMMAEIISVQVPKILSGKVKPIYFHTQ
Summary of the method: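 Plated MDA-kb2 cells (3,000/well) were pre-incubated 5hr, given nilutamide (3.0uM final) or buffer, then dosed with compounds in DMSO at 15 concentrations. Luciferase activity was quantified by luminescence after 16hr at 37C.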

[10] = target: Estrogen receptor beta (Homo sapiens) (UniProt Q92731); test: qHTS assay to identify small molecule antagonists of the estrogen receptor beta (ER-beta) signaling pathway (AID 1259378; active = well fitted inhibition curve with a large enough effect in the signal ratio in the repeat runs, not every such curve was filed as active; the % refers to the signal ratio)
Summary of the method: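 ER-beta-UAS-bla HEK293T (GripTite) cells in 2% charcoal-stripped FBS medium were preincubated 6 hr at 37C, dosed with compound, then stimulated with 1 nM E2 (final) for 16 hr; beta-lactamase reporter read by B/G FRET fluorescence after 2 hr substrate loading.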
% is set by controls: 0 for no effect and ±100 for the full control effect.

CCC(C(=O)OCCOCCN(CC)CC)c1ccccc1 (stereo not given)
inactive: Potency [1] | Potency [2] | Potency [3] | Potency [4] | Potency [5] | Potency [6]

CC#N
inactive: Potency [1] | Potency [2] | Potency [3] | Potency [4] | Potency [5] | Potency [6] | outcome [7] | Potency [8]

COC(=O)c1cc(Cl)ccc1NS(=O)(=O)C(F)(F)F
inactive: Potency [1] | Potency [2] | Potency [3] | Potency [4] | Potency [9] | Potency [5] | outcome [7] | Potency [8]

CCCCCCCCCCCC[N+](C)(C)CCCS(=O)(=O)[O-]
inactive: Potency [1] | Potency [2] | Potency [3] | Potency [5] | Potency [6] | outcome [7] | Potency [8]

O=C(O)C(Cc1cc(I)c(O)c(I)c1)c1ccccc1 (stereo not given)
inactive: Potency [1] | Potency [2] | Potency [3] | Potency [4] | Potency [5] | Potency [6] | outcome [7] | Potency [8]

Cc1ccnc2ccccc12
inactive: Potency [2] | Potency [3] | Potency [4] | Potency [5] | Potency [6] | outcome [7] | Potency [8]
active: Potency [1] 48.4 µM

Nc1nc(Cl)nc2c1ncn2[C@@H]1O[C@H](CO)[C@@H](O)[C@@H]1F
active: Potency [1] 0.841 µM
inactive: Potency [2] | Potency [3] | Potency [4] | Potency [5] | Potency [6] | outcome [7] | Potency [8]

CO[C@H]1C=CO[C@@]2(C)Oc3c(C)c(O)c4c(O)c(c5c(c4c3C2=O)=NC2(CCN(CC(C)C)CC2)N=5)NC(=O)/C(C)=C\C=C/[C@H](C)[C@H](O)[C@@H](C)[C@@H](O)[C@@H](C)[C@H](OC(C)=O)[C@@H]1C
inactive: Potency [2] | Potency [4] | Potency [9] | Potency [5] | Potency [6] | outcome [7]
active: Potency [1] 23.8 µM | Potency [3] 47.5 µM

O=C(O)c1snc(Cl)c1Cl
inactive: Potency [1] | Potency [2] | Potency [3] | Potency [4] | Potency [5] | outcome [7] | Potency [8]

CC(=O)OCC(=O)[C@H]1CC[C@H]2[C@@H]3CCC4=CC(=O)CC[C@]4(C)[C@H]3CC[C@]12C
inactive: Potency [2] | Potency [3] | Potency [5] | Potency [6] | outcome [7]
active: Potency [1] 11.9 µM

CCN(CC)CCNC(=O)c1ccc(NC(C)=O)cc1
inactive: Potency [1] | Potency [2] | Potency [3] | Potency [4] | Potency [9] | Potency [5] | Potency [6]

CCCCCCCCCCCC[N+](C)(C)CC(=O)[O-]
inactive: Potency [1] | Potency [2] | Potency [10] | Potency [6] | outcome [7] | Potency [8]
active: Potency [4] 24.3 µM

C[Si](NC1CCCCC1)(NC1CCCCC1)NC1CCCCC1
active: Potency [4] 27.3 µM
inactive: Potency [1] | Potency [2] | Potency [3] | Potency [6] | outcome [7] | Potency [8]

O=Cc1c(Cl)cccc1Cl
inactive: Potency [1] | Potency [2] | Potency [3] | Potency [4] | Potency [5] | Potency [6] | outcome [7] | Potency [8]

CC1=NN(c2ccc(C(=O)O)cc2)C(=O)C1
inactive: Potency [1] | Potency [3] | Potency [4] | Potency [9] | Potency [5]

C/C(=N/NC(=O)c1ccncc1)C(=O)O
inactive: Potency [1] | Potency [3] | Potency [4] | Potency [9] | Potency [5] | Potency [6] | outcome [7] | Potency [8]

C=CC(C)=CCC=C(C)C
inactive: Potency [1] | Potency [10] | Potency [3] | Potency [4] | Potency [5]

CCC(=O)OC/C=C/c1ccccc1
inactive: Potency [1] | Potency [10] | Potency [3] | Potency [4] | Potency [5] | Potency [6]

C[N+](C)(C)CCOC(N)=O
inactive: Potency [1] | Potency [3] | Potency [4] | Potency [9] | Potency [5] | outcome [7] | Potency [8]

CN1C(=O)CC(C)(c2ccccc2)C1=O (stereo not given)
inactive: Potency [1] | Potency [10] | Potency [3] | Potency [4] | Potency [5] | Potency [6] | outcome [7] | Potency [8]

Cc1cc(O)c(C(C)C)cc1Cl
inactive: Potency [10] | Potency [3] | Potency [4] | Potency [5] | Potency [6] | outcome [7] | Potency [8]
15.4 µM (active) and inactive: Potency [1]

NC(=O)Nc1ccc(Cl)cc1
inactive: Potency [1] | Potency [2] | Potency [4] | Potency [5] | Potency [6] | outcome [7] | Potency [8]

CC1CN(c2cc3c(cc2F)c(=O)c(C(=O)O)cn3-c2ccc(F)cc2F)CCN1 (stereo not given)
inactive: activity change, negative = inhibition [1] 30.3% [at 8.39 µM] | activation [2] -1.89% [at 8.39 µM] | activity change, negative = cytotoxicity [5] 1.64% [at 8.39 µM] | activation [6] 0.293% [at 8.39 µM] | cAMP activity change [7] -5.92% [at 8.39 µM] | activity change, negative = inhibition [8] -6.71% [at 8.39 µM]

CC(C)CCCC(=O)O
inactive: Potency [1] | Potency [3] | Potency [4] | Potency [9] | Potency [5] | Potency [6]

Cc1nccn1-c1ccc(Sc2cccc(C3(C(N)=O)CCOCC3)c2)cc1
active: Potency [1] 3.06 µM
inactive: Potency [2] | Potency [5] | Potency [6] | outcome [7]

O=C(O)c1ccccc1NCCc1ccccc1
inactive: Potency [1] | Potency [3] | Potency [4] | Potency [9] | Potency [5] | outcome [7] | Potency [8]

Cc1ccc(Nc2nccc(N(C)c3ccc4c(C)n(C)nc4c3)n2)cc1S(N)(=O)=O
inactive: Potency [2] | Potency [5] | Potency [6]
active: Potency [1] 1.88 µM
